Our source for the growth inhibition values is PubChem BioAssay (NCI).

The panel holds about 79,000 compounds, 15% with a hit somewhere; the sample as a whole holds those more often. A number with no mark means an inactive call. Cut-off read from the data, not from the text of the source: active = growth inhibition above about 70%; inactive = the rest.

The nature of one experiment: NCI Yeast Anticancer Drug Screen. Data for the mec2-1 strain (AID 157). Particulars: S. cerevisiae mec2-1 strain, at 50.0 µM, hits give high values. The method in brief:
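Vehicle-treated cultures served as reference for growth inhibition of compound-exposed mec2-1 yeast.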
Consider `CC1CC(C)(C)OC(c2ccc(Cl)cc2)O1` (stereo not given), for which the growth inhibition is -5.85%.

With `Cc1nc(N)sc1C(=O)/C=C\c1ccc2c(c1)OCO2`, the growth inhibition was -3.2%.

For `N#CCCC(=O)c1ccc[nH]1`, the growth inhibition was 10.8%.

`COc1cc(-c2ccc(N=Nc3ccc(N)nc3N)c(OC)c2)ccc1N=Nc1ccc(N)nc1N`: the growth inhibition was -3.9%.

In the case of `CCC(CC)C(=O)NC(=O)NC`, the growth inhibition was -16.5%.

On to `CCO/C=N/c1oc(-c2ccccc2)nc1C#N`, for which the growth inhibition was 4.95%.

For `O=[N+]([O-])c1ccc2nc(Cl)cnc2c1`, the growth inhibition was 31.2%.

As for `NC(=O)C(N)C(N)=NCc1ccccc1` (stereo not given), the growth inhibition is 1.35%.

Turning to `COC1=CC(=O)N(C(=O)C2CSC(C(CO)NC(=O)c3csc(/C=N/O)n3)=N2)C1` (stereo not given), the growth inhibition was -11.3%.

With `O=C(C1CC=CCC1C(=O)N1CCCCC1)N1CCCCC1` (stereo not given), the growth inhibition was -8.65%.

Take `COc1cc(C)c2c(c1)C=C[C@@H]1[C@@H]2CC[C@]2(C)C(=O)CC[C@@H]12`: the growth inhibition is 3.3%.

`CCOC(=O)C1=C(N)n2c(s/c(=C/c3ccc(N(C)C)cc3)c2=O)=C(C(=O)OCC)C1c1ccc(N(C)C)cc1` (stereo not given): the growth inhibition was -19.1%.

For `CC(=O)OCC1OC(Sc2nc3ncnc(N)c3[nH]2)C(OC(C)=O)C(OC(C)=O)C1OC(C)=O` (stereo not given), the growth inhibition is -1.3%.

As to `COc1ccccc1/C=C/C(=O)c1sc(-c2cccnc2)nc1C`, the growth inhibition was 17.5%.

For the compound `c1ccc2c(c1)n1nnnc1c1nnnn21`, the growth inhibition was -10.4%.

Turning to `CCCCOB(OCCCC)OCCCC`, the growth inhibition was -3.25%.

For the compound `Cc1ccc(-c2ccc(C)cc2)cc1`, the growth inhibition is -38%.

Regarding `O=C(NC(O)(C(F)(F)F)C(F)(F)F)c1ccccc1`, the growth inhibition is 6.85%.

For `COC(=O)CCCC(NC(=O)c1ccc([N+](=O)[O-])cc1)C(=O)OC` (stereo not given), the growth inhibition is -9.45%.

With `N#Cc1cnc(SCC(=O)O)nc1N`, the growth inhibition was -39.6%.

Take `Nc1ncnc2c1ncn2-c1ccccc1Cl`: the growth inhibition is 8.35%.

Consider `CN(C)CCCNc1cc[n+](C)c2cccc([N+](=O)[O-])c12`, for which the growth inhibition is 15.4%.

Consider `O=C(O)c1ccc([N+](=O)[O-])cc1OCc1ccccc1`, for which the growth inhibition is -5.1%.

Regarding `NC(=O)CCC(NS(=O)(=O)c1ccc(NC(=O)c2ccccc2)cc1)C(=O)O` (stereo not given), the growth inhibition was -4.1%.

Turning to `COc1ccc(NC(=O)CCC(=O)CC(=O)c2ccc(C)cc2)cc1`, the growth inhibition is 31.1%.

On to `COc1cc(C(=O)Nc2c3ccccc3nc3ccccc23)cc(OC)c1OC`, for which the growth inhibition was -4.55%.

For `NNc1nc2ccccc2[nH]1`, the growth inhibition is -0.1%.

For `CCOC(=N)CC(=O)Nc1ccccc1CC`, the growth inhibition was -0.05%.

On to `CCOC(=O)C(C)C(=O)NCc1ccccc1` (stereo not given), for which the growth inhibition is -4.9%.

As for `O=C(Nc1cccc2ccccc12)OCC1CC1`, the growth inhibition is 22.8%.

As to `O=C=Nc1ccc(Cc2ccc(N=C=O)cc2)cc1` (tested in a mixture with another compound), the growth inhibition was -1.5%.

`Cc1cccc(NC(=O)NC(O)C(Cl)(Cl)Cl)c1` (stereo not given): the growth inhibition was -3.35%.

With `Brc1ccc(Br)nc1`, the growth inhibition is -4.65%.

Take `CCCCCCCCCCCCc1c2ccccc2cc2ccccc12`: the growth inhibition was -3.8%.

With `CCN(CC)c1ccccc1S(=O)(=O)O`, the growth inhibition is -5.3%.

Regarding `c1cc2nc(c1)CSCCCCCCCCSC2`, the growth inhibition is 41%.

`CC=C/C=C/[C@@H]1O[C@](O)([C@H](CC)C(=O)NC/C=C/C=C(\C)[C@@H](OC)[C@@H](C)[C@@H]2O[C@H](/C=C/C=C/C=C(\C)C(=O)c3c(O)cc[nH]c3=O)[C@H](O)[C@@H]2O)[C@H](O)[C@H](O)C1(C)C`: the growth inhibition was 18.9%.

In the case of `CC(=O)c1ccco1`, the growth inhibition was 16.4%.

Regarding `N#CCCC(CCC#N)(CCC(CCC#N)(CCC#N)[N+](=O)[O-])[N+](=O)[O-]`, the growth inhibition was 11%.

Regarding `O=C1NC(c2cccc3ccccc23)Nc2ccccc21` (stereo not given), the growth inhibition was -14.8%.

A further experiment can be described thus: NCI Yeast Anticancer Drug Screen. Data for the sgs1 mgt1 strain (AID 161).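 Note: 0% = growth of cultures given vehicle only.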 The conditions noted are these: S. cerevisiae sgs1 mgt1 strain, at 50.0 µM, hits give high values. The method in brief:
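Read-out: growth inhibition vs vehicle controls. Cells: mutant yeast strain deficient in DNA damage repair.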
Take `CC1CC(C)(C)OC(c2ccc(Cl)cc2)O1` (stereo not given): the growth inhibition is -9.6%.

In the case of `Cc1nc(N)sc1C(=O)/C=C\c1ccc2c(c1)OCO2`, the growth inhibition is 23.4%.

For `N#CCCC(=O)c1ccc[nH]1`, the growth inhibition was 2.2%.

Turning to `COc1cc(-c2ccc(N=Nc3ccc(N)nc3N)c(OC)c2)ccc1N=Nc1ccc(N)nc1N`, the growth inhibition is 23.3%.

Turning to `CCC(CC)C(=O)NC(=O)NC`, the growth inhibition was -21.2%.

In the case of `CCO/C=N/c1oc(-c2ccccc2)nc1C#N`, the growth inhibition was -4.85%.

In the case of `O=[N+]([O-])c1ccc2nc(Cl)cnc2c1`, the growth inhibition is 16.5%.

As to `NC(=O)C(N)C(N)=NCc1ccccc1` (stereo not given), the growth inhibition was 4.15%.

With `COC1=CC(=O)N(C(=O)C2CSC(C(CO)NC(=O)c3csc(/C=N/O)n3)=N2)C1` (stereo not given), the growth inhibition was 8.9%.

As for `O=C(C1CC=CCC1C(=O)N1CCCCC1)N1CCCCC1` (stereo not given), the growth inhibition is -6.2%.

`COc1cc(C)c2c(c1)C=C[C@@H]1[C@@H]2CC[C@]2(C)C(=O)CC[C@@H]12`: the growth inhibition was -2.55%.

`CCOC(=O)C1=C(N)n2c(s/c(=C/c3ccc(N(C)C)cc3)c2=O)=C(C(=O)OCC)C1c1ccc(N(C)C)cc1` (stereo not given): the growth inhibition is -9.1%.

Take `CC(=O)OCC1OC(Sc2nc3ncnc(N)c3[nH]2)C(OC(C)=O)C(OC(C)=O)C1OC(C)=O` (stereo not given): the growth inhibition was -18.9%.

As for `COc1ccccc1/C=C/C(=O)c1sc(-c2cccnc2)nc1C`, the growth inhibition was 5.3%.

As to `c1ccc2c(c1)n1nnnc1c1nnnn21`, the growth inhibition is 20.1%.

Turning to `CCCCOB(OCCCC)OCCCC`, the growth inhibition is -12.6%.

Regarding `Cc1ccc(-c2ccc(C)cc2)cc1`, the growth inhibition is -22.2%.

For `O=C(NC(O)(C(F)(F)F)C(F)(F)F)c1ccccc1`, the growth inhibition is 10.7%.

Turning to `COC(=O)CCCC(NC(=O)c1ccc([N+](=O)[O-])cc1)C(=O)OC` (stereo not given), the growth inhibition is 13.9%.

Take `N#Cc1cnc(SCC(=O)O)nc1N`: the growth inhibition was -15.5%.

`Nc1ncnc2c1ncn2-c1ccccc1Cl`: the growth inhibition is -4.95%.

For the compound `CN(C)CCCNc1cc[n+](C)c2cccc([N+](=O)[O-])c12`, the growth inhibition was 31.4%.

For `O=C(O)c1ccc([N+](=O)[O-])cc1OCc1ccccc1`, the growth inhibition is 12.9%.

As for `NC(=O)CCC(NS(=O)(=O)c1ccc(NC(=O)c2ccccc2)cc1)C(=O)O` (stereo not given), the growth inhibition was -22.9%.

Regarding `COc1ccc(NC(=O)CCC(=O)CC(=O)c2ccc(C)cc2)cc1`, the growth inhibition was 39.6%.

On to `COc1cc(C(=O)Nc2c3ccccc3nc3ccccc23)cc(OC)c1OC`, for which the growth inhibition is 7.8%.

As to `NNc1nc2ccccc2[nH]1`, the growth inhibition is -34.9%.

In the case of `CCOC(=N)CC(=O)Nc1ccccc1CC`, the growth inhibition is 11.6%.

Regarding `CCOC(=O)C(C)C(=O)NCc1ccccc1` (stereo not given), the growth inhibition was -6.8%.

In the case of `O=C(Nc1cccc2ccccc12)OCC1CC1`, the growth inhibition is -4.55%.

For `O=C=Nc1ccc(Cc2ccc(N=C=O)cc2)cc1` (tested in a mixture with another compound), the growth inhibition was -12.2%.

As for `Cc1cccc(NC(=O)NC(O)C(Cl)(Cl)Cl)c1` (stereo not given), the growth inhibition is -6.25%.

As to `Brc1ccc(Br)nc1`, the growth inhibition is -10.1%.

As for `CCCCCCCCCCCCc1c2ccccc2cc2ccccc12`, the growth inhibition was -4.7%.

In the case of `CCN(CC)c1ccccc1S(=O)(=O)O`, the growth inhibition was 2.9%.

Turning to `c1cc2nc(c1)CSCCCCCCCCSC2`, the growth inhibition is 17.8%.

As for `CC=C/C=C/[C@@H]1O[C@](O)([C@H](CC)C(=O)NC/C=C/C=C(\C)[C@@H](OC)[C@@H](C)[C@@H]2O[C@H](/C=C/C=C/C=C(\C)C(=O)c3c(O)cc[nH]c3=O)[C@H](O)[C@@H]2O)[C@H](O)[C@H](O)C1(C)C`, the growth inhibition was 38.9%.

Turning to `CC(=O)c1ccco1`, the growth inhibition is -5.15%.

On to `N#CCCC(CCC#N)(CCC(CCC#N)(CCC#N)[N+](=O)[O-])[N+](=O)[O-]`, for which the growth inhibition was 10.8%.

On to `O=C1NC(c2cccc3ccccc23)Nc2ccccc21` (stereo not given), for which the growth inhibition was 9.2%.
